The results in this text go back to PubChem BioAssay (NCI).

Structures are written as SMILES. The panel holds about 83,000 compounds, 20% with a hit somewhere; the sample as a whole holds those more often.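 Testing used 96-well plates and a 48-hour single-concentration exposure. Example: -40 means 40% of the starting cells died.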 Unmarked numbers belong to inactive results. Calls of active or inactive are those of the source. How the source made its calls: active means growth percent below 10; inactive means the rest.

What all share (experiment): NCI-60 one-dose screen, 48 h (100 = growth as untreated, 0 = no growth, -100 = all killed)
One test concerns NCI-H23 lung. To be noted: 10 µM unless noted.
The test system of the next test is NCI-H226 lung. To be noted: 10 µM unless noted.
The test system of the next test is NCI-H322M lung. Particulars: 10 µM unless noted.
Another test concerns HOP-62 NSCLC. Particulars: 10 µM unless noted.
The test system of the next test is NCI-H460 lung. To be noted: 10 µM unless noted.
For a further test, the system named is HOP-92 NSCLC. To be noted: 10 µM unless noted.
Another test has as its system NCI-H522 lung. To be noted: 10 µM unless noted.
The next test has as its system A549/ATCC NSCLC. To be noted: 10 µM unless noted.
The test system of a further test is 786-0 renal. Particulars: 10 µM unless noted.
For a further test, the system named is COLO 205 colon. Particulars: 10 µM unless noted.
For the next test, the system named is DU-145 prostate. To be noted: 10 µM unless noted.
A further test concerns K-562 leukemia. Particulars: 10 µM unless noted.
For a further test, the system named is MALME-3M melanoma. To be noted: 10 µM unless noted.
The subject of another test is MDA-MB-231 breast. Particulars: 10 µM unless noted.
In the next test the test system is RXF 393 renal. To be noted: 10 µM unless noted.
The test system of a further test is SF-268 CNS. Particulars: 10 µM unless noted.
Another test concerns SF-295 CNS. Particulars: 10 µM unless noted.
A further test relates to SF-539 CNS. To be noted: 10 µM unless noted.
For the next test, the system named is M14 melanoma. To be noted: 10 µM unless noted.
The next test relates to UACC-257 melanoma. Particulars: 10 µM.

Turning to `CCC(C)[C@H]1OC(=O)[C@H](C(C)C)N(C)C(=O)[C@@H](C(C)C)OC(=O)[C@H](C(C)C)N(C)C(=O)[C@@H](C(C)CC)OC(=O)[C@H](C(C)C)N(C)C1=O` (some centres not stated), the growth with NCI-H23 lung is 8.83% (active); in the test with NCI-H226 lung, 19.2%; in the test on NCI-H322M lung, 8.61% (active); in the test on HOP-62 NSCLC it was 8.79% (active); in the test on NCI-H460 lung, 9.08% (active); with HOP-92 NSCLC, -19.8% (active). Also, the growth is -2.93% (active) in the test with NCI-H522 lung; 12.9% in the test with A549/ATCC NSCLC; 10.4% in the test on 786-0 renal; -91.8% (active) in the test with COLO 205 colon; 22% in the test with DU-145 prostate; 8.02% (active) with K-562 leukemia. The growth in the test with MALME-3M melanoma is 7.55% (active); in the test on MDA-MB-231 breast, 2.72% (active); in the test on RXF 393 renal, 17.2%; in the test with SF-268 CNS, 22.1%; in the test with SF-295 CNS, 6.32% (active); in the test on SF-539 CNS, 13.8%. Further, in the test on M14 melanoma, the growth was 17.6%.
Take `O=C(CCCCCCN1CC(=O)N2[C@@H](c3cc(F)cc(F)c3)c3[nH]c4ccccc4c3C[C@H]2C1=O)NO`: the growth with NCI-H23 lung is 77.4%; with NCI-H226 lung, 98.1%; with NCI-H322M lung it was 75.1%; in the test on HOP-62 NSCLC it was 63.4%; with NCI-H460 lung, 64.4%; with HOP-92 NSCLC, 49.2%. The growth in the test with NCI-H522 lung is 41.2%; in the test on A549/ATCC NSCLC it was 90.5%; in the test on 786-0 renal it was 90.9%; in the test with COLO 205 colon it was 53.1%; in the test with DU-145 prostate, 65.7%; in the test on K-562 leukemia it was 32.2%. Also, the growth was 30.7% in the test with MALME-3M melanoma; 62% with MDA-MB-231 breast; 33.6% in the test with RXF 393 renal; 79.8% in the test on SF-268 CNS; 60% with SF-295 CNS; 60.5% in the test on SF-539 CNS. Moreover, the growth is 44.1% with UACC-257 melanoma and 51.9% in the test on M14 melanoma.
On to `O=S(=O)(NC1CC2CCC1C2)c1ccc2c(c1)C(=NO)c1cc(S(=O)(=O)NC3CC4CCC3C4)ccc1-2` (configuration not stated), for which the growth in the test with NCI-H23 lung was -84.2% (active); with NCI-H226 lung it was 75.2%; in the test on NCI-H322M lung it was 58.3%; in the test on HOP-62 NSCLC it was -70.5% (active); in the test on NCI-H460 lung, 23.5%; with HOP-92 NSCLC it was -4.1% (active). For the same compound, the growth with NCI-H522 lung was 32.4%; with A549/ATCC NSCLC it was 75%; with 786-0 renal, 31.3%; in the test on COLO 205 colon, 85.5%; with DU-145 prostate it was 4.92% (active); with K-562 leukemia it was 11.9%. The growth in the test with MALME-3M melanoma is -78.9% (active); in the test with MDA-MB-231 breast, -21.9% (active); in the test with RXF 393 renal, -9.66% (active); in the test on SF-268 CNS, 8.95% (active); with SF-295 CNS it was 62.9%; in the test on SF-539 CNS it was -35% (active). The figures for the growth with UACC-257 melanoma and in the test on M14 melanoma were 105% and 24.9%, respectively.
Regarding `CC1=CC(=O)CC(C)(C)[C@@]1(O)/C=C/C(C)=C\C(=O)O`, the growth in the test with NCI-H23 lung is -29.3% (active); with NCI-H226 lung, -46.5% (active); in the test with NCI-H322M lung, -11.3% (active); in the test with HOP-62 NSCLC, -41.6% (active); in the test with NCI-H460 lung, -6.19% (active); in the test on HOP-92 NSCLC, -14.6% (active). For the same compound, the growth was -41.6% (active) with NCI-H522 lung; -27.6% (active) with A549/ATCC NSCLC; -43.2% (active) in the test on 786-0 renal; -57.6% (active) in the test on COLO 205 colon; -21.8% (active) in the test on DU-145 prostate; 0.164% (active) in the test on K-562 leukemia. In addition, the growth in the test on MALME-3M melanoma is -57.5% (active); in the test with MDA-MB-231 breast, -18% (active); in the test on RXF 393 renal, -64.2% (active); with SF-268 CNS, -5.99% (active); with SF-295 CNS, -38.7% (active); in the test on SF-539 CNS, -46.5% (active). Also, the growth in the test on M14 melanoma is -77.3% (active).
For the compound `Cc1cc(O)c2c(c1)C(=O)C(c1c(C)cc3c(c1O)C(=O)C=CC3=O)=CC2=O`, the growth was 89.9% with NCI-H23 lung; 97.7% in the test with NCI-H226 lung; 110% in the test with NCI-H322M lung; 98.6% in the test with HOP-62 NSCLC; 109% with NCI-H460 lung; 108% in the test with HOP-92 NSCLC. Also, the growth with NCI-H522 lung is -36.9% (active); in the test on A549/ATCC NSCLC, 98.6%; with 786-0 renal it was 37.4%; with COLO 205 colon, -19.3% (active); with DU-145 prostate, 72.8%; in the test with K-562 leukemia it was 15.4%. In addition, the growth with MALME-3M melanoma is -15.2% (active); with MDA-MB-231 breast, 62.8%; in the test with RXF 393 renal, 20.2%; in the test with SF-268 CNS it was 96.8%; in the test with SF-295 CNS it was 107%; in the test on SF-539 CNS, 108%. The growth in the test with M14 melanoma is 93.1%.
Consider `CNC(=O)c1c(NC(=O)c2ccc(F)cc2F)sc2c1CCC(=O)C2`, for which the growth with NCI-H23 lung is 5.55% (active); in the test with NCI-H226 lung it was 15.7%; with NCI-H322M lung it was 33.3%; in the test with HOP-62 NSCLC, 16.3%; with NCI-H460 lung, 1.92% (active); with HOP-92 NSCLC it was -34% (active). Further, the growth is -10.1% (active) with NCI-H522 lung; 13.1% in the test with A549/ATCC NSCLC; 24% with 786-0 renal; -74% (active) in the test on COLO 205 colon; 66.4% with DU-145 prostate; 12.7% in the test with K-562 leukemia. Moreover, the growth in the test with MALME-3M melanoma was -9.54% (active); with MDA-MB-231 breast, -16.6% (active); in the test with RXF 393 renal, -28.9% (active); in the test on SF-268 CNS it was 20.3%; in the test with SF-295 CNS it was -3.76% (active); in the test on SF-539 CNS, -28.6% (active). Moreover, the growth was -2.26% (active) with UACC-257 melanoma and 19.3% in the test with M14 melanoma.
